# Source: PubChem BioAssay (NCATS)
# Records with an inconclusive call do not appear. A number with no mark means an inactive call. The call rests on the fitted dose curve; in most records, active means well fitted inhibition curve with a large enough effect; inconclusive means small, poorly fitted or top-dose-only effect; inactive means no such curve, though single readings can be large or run the other way.
# Biological target: N-terminal Xaa-Pro-Lys N-methyltransferase 1 (Homo sapiens) (UniProt Q9BV86)
# Sequence (Q9BV86 whole entry, looked up): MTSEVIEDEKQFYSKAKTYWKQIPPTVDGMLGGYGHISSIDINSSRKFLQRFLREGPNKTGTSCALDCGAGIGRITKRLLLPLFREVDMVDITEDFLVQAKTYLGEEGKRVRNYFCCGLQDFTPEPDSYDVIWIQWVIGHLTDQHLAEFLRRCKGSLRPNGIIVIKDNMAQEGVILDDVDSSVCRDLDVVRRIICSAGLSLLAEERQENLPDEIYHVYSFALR
# Assay: qHTS Assay for Inhibitors of N-terminal methyltransferase 1 (NTMT1): LOPAC validation of the NTMT1 SAHH-coupled ThioGlo3 Assay (AID 1347143);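 further: SAH from peptide methylation measured as thiol fluorescence via SAHH coupling and ThioGlo3; on the % scale 0 is the no-effect control and ±100 the full control effect; nearly all actives have a fitted effect of over 70% in size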
# Conditions: recombinant NTMT1, SAHH-coupled ThioGlo3 fluorescence; series mostly up to 114 µM; activity change, negative = inhibition: at the top concentration
# Outline: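 In this qHTS pilot against the LOPAC set, 125nM NTMT1 met compounds tested at multiple concentrations, and fluorescence was normalized to background.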
row,SMILES,"activity change, negative = inhibition"
1,COc1ccc(C(=O)N2CCCC2=O)cc1,-12.4%
2,O=C(O)c1nn(Cc2ccc(Cl)cc2Cl)c2ccccc12,-11.6%
3,NC(=O)CN1CCCC1=O,-13.8%
4,COC(=O)C1=CCCN(C)C1,-14.7%

# Test system: Zika virus NS2B-NS3 protease (unlinked)
# Assay: Optimization of GU AMC qHTS for Zika virus inhibitors: Unlinked NS2B-NS3 protease assay (AID 1347151);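 further: 0% = no-inhibitor control and -100% = no-enzyme control; nearly all actives have a fitted effect of over 80% in size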
# Conditions: recombinant ZIKV NS2B-NS3 protease, fluorogenic AMC substrate; series mostly up to 52.5 µM; activity change, negative = inhibition: at the top concentration
# Outline: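 Unlinked protease (25 nM final); buffer 10 mM Tris-HCl pH 8.0 + 0.01% Tween 20; AMC substrate; 15 min RT, dark; Δfluorescence normalized to no-inhibitor/no-enzyme controls; 4-parameter Hill fit.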
row,SMILES,"activity change, negative = inhibition"
1,CC(C)=CCN1CC[C@@]2(C)c3cc(O)ccc3C[C@@H]1[C@@H]2C,-12.9% [at 114 µM]
2,COc1ccc(C(=O)N2CCCC2=O)cc1,0.467%
3,NC(=O)CN1CCCC1=O,3.41%
4,COC(=O)C1=CCCN(C)C1,2.34%
